Source: PubChem BioAssay (NCI)
The panel holds about 79,000 compounds, 15% with a hit somewhere; the sample as a whole holds those more often. The source made the active and inactive calls. Rule as the data show it: active = growth inhibition above about 70%; inactive = the rest.

What was measured:
[1] = NCI Yeast Anticancer Drug Screen. Data for the rad52 strain (AID 147);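 also: 0% = growth of vehicle-treated control cultures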; details: S. cerevisiae rad52 mutant growth inhibition, hits give high values
In short: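 The repair-mutant yeast strain was incubated with compounds, then growth was read and inhibition derived relative to vehicle.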

[2] = NCI Yeast Anticancer Drug Screen. Data for the wt1 strain (AID 149);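 also: 0% = growth of vehicle-treated wt1 cultures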; details: S. cerevisiae wt1 strain (SPY 50644) growth inhibition, hits give high values
In short: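 Growth inhibition read against vehicle controls after compound exposure of the wt1 yeast strain.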

[3] = NCI Yeast Anticancer Drug Screen. Data for the rad50EPP+ strain (AID 151);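 also: 0% = growth of vehicle-treated control cultures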; details: S. cerevisiae rad50 mutant strain, hits give high values
In short: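 Vehicle-normalised growth inhibition; rad50EPP+ yeast strain, altered in DNA damage repair, compound-treated.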

[4] = NCI Yeast Anticancer Drug Screen. Data for the mgt1 strain (AID 153); details: S. cerevisiae mgt1 mutant growth inhibition, hits give high values
In short: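 Vehicle-normalized growth inhibition is determined in mgt1 yeast, a strain selected for a defined alteration in DNA repair or cell cycle control.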

[5] = NCI Yeast Anticancer Drug Screen. Data for the rad50 strain (AID 155);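 also: 0% = growth of vehicle-only cultures of the same strain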; details: S. cerevisiae rad50 strain growth inhibition, hits give high values
In short: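 Readout: growth inhibition relative to vehicle-treated cultures. Compound exposure was carried out in a genetically defined yeast strain deficient in DNA damage repair.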

[6] = NCI Yeast Anticancer Drug Screen. Data for the mec2-1 strain (AID 157); details: S. cerevisiae mec2-1 strain, hits give high values
In short: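 Mutant yeast (mec2-1) grown with compound; growth inhibition relative to vehicle control reported.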

[7] = NCI Yeast Anticancer Drug Screen. Data for the rad14 strain (AID 159);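 also: 0% = growth of vehicle-treated control cultures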; details: S. cerevisiae rad14 strain growth inhibition, hits give high values
In short: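 Growth inhibition vs vehicle controls; genetically altered yeast strain (DNA damage repair defect) treated with test compounds.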

[8] = NCI Yeast Anticancer Drug Screen. Data for the sgs1 mgt1 strain (AID 161);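 also: 0% = growth of cultures given vehicle only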; details: S. cerevisiae sgs1 mgt1 strain, hits give high values
In short: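 Yeast cells carrying a defined DNA-repair defect were exposed to test compounds. Growth inhibition was measured relative to vehicle-treated controls.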

[9] = NCI Yeast Anticancer Drug Screen. Data for the CLN2oe strain (AID 163);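 also: 0% = growth of vehicle-only control cultures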; details: S. cerevisiae CLN2oe strain, hits give high values
In short: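 Compounds are applied to yeast harbouring a defined cell-cycle control change; reduced growth compared with vehicle-treated controls gives the value.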

[10] = NCI Yeast Anticancer Drug Screen. Data for the cln2 rad14 strain (AID 165);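 also: 0% = growth equal to vehicle treated cultures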; details: S. cerevisiae cln2 rad14 strain, hits give high values
In short: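 Readout is yeast growth inhibition versus vehicle-treated controls, using a strain with cln2 and rad14 alterations exposed to compound.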

[11] = NCI Yeast Anticancer Drug Screen. Data for the bub3 strain (AID 167); details: S. cerevisiae bub3 mutant strain, hits give high values
In short: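 Readout: yeast growth inhibition, expressed relative to vehicle-only wells. The test organism is a mutant strain from a panel with lesions in DNA repair or checkpoint genes.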

[12] = NCI Yeast Anticancer Drug Screen. Data for the wt2 strain (AID 169);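 also: 0% = growth of vehicle-treated yeast cultures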; details: S. cerevisiae wt2 strain growth inhibition, hits give high values
In short: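 Against vehicle-treated controls, the growth of yeast exposed to each compound was compared, and the inhibition was recorded.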

[13] = NCI Yeast Anticancer Drug Screen. Data for the mlh1 strain (AID 171);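 also: 0% = growth of vehicle-treated control cultures of the same strain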; details: S. cerevisiae mlh1 strain growth inhibition, hits give high values
In short: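 Measured: yeast growth. Reference: vehicle-treated controls. Organism: strain with a defined alteration affecting DNA damage repair or cell cycle control, treated with compound.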

[14] = NCI Yeast Anticancer Drug Screen. Data for the sgs1 strain (AID 173);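 also: 0% = growth of vehicle-only control cultures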; details: S. cerevisiae sgs1 mutant, hits give high values
In short: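 Each compound was added to cultures of the altered yeast strain. Growth was recorded, and inhibition was derived by comparison with vehicle controls.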

[15] = NCI Yeast Anticancer Drug Screen. Data for the mlh1 rad18 strain (AID 175); details: S. cerevisiae mlh1 rad18 strain growth inhibition, hits give high values
In short: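 Genetically defined yeast (DNA repair-deficient) exposed to compounds; growth inhibition determined relative to vehicle.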

[16] = NCI Yeast Anticancer Drug Screen. Data for the rad18 strain (AID 177); details: S. cerevisiae rad18 mutant growth inhibition, hits give high values
In short: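 Vehicle-treated cultures served as the baseline for scoring compound-induced growth inhibition in DNA-repair-mutant yeast.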

[17] = at 5.0 µM (retest, dose inferred, filed as 0.5)
[18] = at 50.0 µM (retest, dose inferred, filed as 5.0)

Measured: growth inhibition

O=[N+]([O-])c1cccc2nc3ccccc3c(NCCCn3ccnc3[N+](=O)[O-])c12
active: [1]; at 11.0 µM 86% | [1]; at 33.0 µM 94% | [1]; at 100.0 µM 97% | [2]; at 100.0 µM 86% | [3]; at 33.0 µM 83% | [3]; at 100.0 µM 90% | [4]; at 100.0 µM 82% | [5]; at 11.0 µM 86% | [5]; at 33.0 µM 94% | [5]; [18] 94% | [5]; at 50.0 µM 80% | [5]; at 100.0 µM 96% | [6]; at 11.0 µM 88% | [6]; at 33.0 µM 96% | [6]; [18] 98% | [6]; at 50.0 µM 87.5% | [6]; at 100.0 µM 97% | [7]; at 3.7 µM 73% | [7]; at 11.0 µM 95% | [7]; at 33.0 µM 97% | [7]; at 100.0 µM 98% | [8]; [18] 94% | [8]; at 50.0 µM 85% | [9]; at 33.0 µM 82% | [9]; at 100.0 µM 92% | [10]; [18] 97% | [10]; at 50.0 µM 87.4% | [11]; [18] 78% | [11]; at 100.0 µM 88% | [12]; at 33.0 µM 74% | [12]; at 100.0 µM 88% | [13]; at 33.0 µM 75% | [13]; at 100.0 µM 92% | [14]; at 3.7 µM 74% | [14]; at 11.0 µM 85% | [14]; at 33.0 µM 90% | [14]; at 100.0 µM 93% | [15]; [18] 98% | [15]; at 50.0 µM 79.2% | [16]; at 1.2 µM 90% | [16]; at 3.7 µM 94% | [16]; at 11.0 µM 95% | [16]; at 33.0 µM 96% | [16]; at 100.0 µM 96%
inactive: [1]; at 1.2 µM 53% | [1]; at 3.7 µM 65% | [2]; at 1.2 µM -6% | [2]; at 3.7 µM 24% | [2]; at 11.0 µM 37% | [2]; at 33.0 µM 64% | [3]; at 1.2 µM 24% | [3]; at 3.7 µM 37% | [3]; at 11.0 µM 58% | [4]; at 1.2 µM 17% | [4]; at 3.7 µM 28% | [4]; at 11.0 µM 38% | [4]; at 33.0 µM 55% | [5]; at 1.2 µM 23% | [5]; at 3.7 µM 63% | [5]; [17] 24% | [6]; at 1.2 µM 29% | [6]; at 3.7 µM 55% | [6]; [17] 16% | [7]; at 1.2 µM 17% | [8]; [17] 54% | [9]; at 1.2 µM 5% | [9]; at 3.7 µM 27% | [9]; at 11.0 µM 46% | [10]; [17] 52% | [11]; at 1.2 µM -15% | [11]; at 3.7 µM -12% | [11]; [17] 11% | [11]; at 11.0 µM 11% | [11]; at 33.0 µM 51% | [11]; at 50.0 µM 58.4% | [12]; at 1.2 µM -16% | [12]; at 3.7 µM -9% | [12]; at 11.0 µM 19% | [13]; at 1.2 µM 17% | [13]; at 3.7 µM 33% | [13]; at 11.0 µM 47% | [14]; at 1.2 µM 61% | [15]; [17] 26%

CCCCCCCCCCCCCCCCCC(=O)NCCCN(C)C
inactive: [1]; at 1.2 µM -47% | [1]; at 3.7 µM -39% | [1]; at 11.0 µM -44% | [2]; at 1.2 µM -51% | [2]; at 3.7 µM -58% | [2]; at 11.0 µM -56% | [3]; at 1.2 µM -37% | [3]; at 3.7 µM -43% | [3]; at 11.0 µM 33% | [4]; at 1.2 µM -13% | [4]; at 3.7 µM -11% | [4]; at 11.0 µM -19% | [5]; at 1.2 µM -27% | [5]; at 3.7 µM -11% | [5]; [17] 33% | [5]; at 11.0 µM -17% | [6]; at 1.2 µM -31% | [6]; at 3.7 µM -31% | [6]; [17] 50% | [6]; at 11.0 µM -45% | [7]; at 1.2 µM -31% | [7]; at 3.7 µM -29% | [7]; at 11.0 µM -40% | [8]; [17] -32% | [9]; at 1.2 µM -35% | [9]; at 3.7 µM -37% | [9]; at 11.0 µM -80% | [10]; [17] 17% | [11]; at 1.2 µM 4% | [11]; at 3.7 µM 6% | [11]; [17] 42% | [11]; at 11.0 µM 1% | [12]; at 1.2 µM -29% | [12]; at 3.7 µM -27% | [12]; at 11.0 µM -37% | [13]; at 1.2 µM -21% | [13]; at 3.7 µM -35% | [13]; at 11.0 µM -44% | [14]; at 1.2 µM -5% | [14]; at 3.7 µM -13% | [14]; at 11.0 µM -13% | [15]; [17] 36% | [16]; at 1.2 µM -32% | [16]; at 3.7 µM -32% | [16]; at 11.0 µM -12%
active: [1]; at 33.0 µM 97% | [1]; at 100.0 µM 97% | [2]; at 33.0 µM 98% | [2]; at 100.0 µM 97% | [3]; at 33.0 µM 96% | [3]; at 100.0 µM 96% | [4]; at 33.0 µM 98% | [4]; at 100.0 µM 98% | [5]; at 33.0 µM 94% | [5]; [18] 98% | [5]; at 50.0 µM 92.2% | [5]; at 100.0 µM 96% | [6]; at 33.0 µM 98% | [6]; [18] 98% | [6]; at 50.0 µM 93.8% | [6]; at 100.0 µM 98% | [7]; at 33.0 µM 97% | [7]; at 100.0 µM 97% | [8]; [18] 97% | [8]; at 50.0 µM 93.2% | [9]; at 33.0 µM 97% | [9]; at 100.0 µM 97% | [10]; [18] 97% | [10]; at 50.0 µM 92% | [11]; at 33.0 µM 98% | [11]; [18] 95% | [11]; at 50.0 µM 92.2% | [11]; at 100.0 µM 98% | [12]; at 33.0 µM 97% | [12]; at 100.0 µM 98% | [13]; at 33.0 µM 97% | [13]; at 100.0 µM 97% | [14]; at 33.0 µM 96% | [14]; at 100.0 µM 97% | [15]; [18] 99% | [15]; at 50.0 µM 92.5% | [16]; at 33.0 µM 97% | [16]; at 100.0 µM 97%
